Measured values published in PubChem BioAssay (Tox21).
Records with an inconclusive call do not appear. Calls of active or inactive are those of the source. Unless noted, calls come from the whole dose curve; as a rule, active = well fitted curve in the direction sought with a large enough effect in the repeat runs; inconclusive = weak or mixed curves; inactive = no such curve, though single readings can be large; an effect the other way counts as inactive or inconclusive.

What was measured:
[1] = biological target: Estrogen receptor beta (Homo sapiens) (UniProt Q92731); experiment: qHTS assay to identify small molecule agonists of the estrogen receptor beta (ER-beta) signaling pathway (AID 1259377; active = well fitted activation curve with a large enough effect in the signal ratio in the repeat runs, not every such curve was filed as active; the % refers to the signal ratio)
Sequence of Estrogen receptor beta (Homo sapiens) (Q92731 whole entry, looked up): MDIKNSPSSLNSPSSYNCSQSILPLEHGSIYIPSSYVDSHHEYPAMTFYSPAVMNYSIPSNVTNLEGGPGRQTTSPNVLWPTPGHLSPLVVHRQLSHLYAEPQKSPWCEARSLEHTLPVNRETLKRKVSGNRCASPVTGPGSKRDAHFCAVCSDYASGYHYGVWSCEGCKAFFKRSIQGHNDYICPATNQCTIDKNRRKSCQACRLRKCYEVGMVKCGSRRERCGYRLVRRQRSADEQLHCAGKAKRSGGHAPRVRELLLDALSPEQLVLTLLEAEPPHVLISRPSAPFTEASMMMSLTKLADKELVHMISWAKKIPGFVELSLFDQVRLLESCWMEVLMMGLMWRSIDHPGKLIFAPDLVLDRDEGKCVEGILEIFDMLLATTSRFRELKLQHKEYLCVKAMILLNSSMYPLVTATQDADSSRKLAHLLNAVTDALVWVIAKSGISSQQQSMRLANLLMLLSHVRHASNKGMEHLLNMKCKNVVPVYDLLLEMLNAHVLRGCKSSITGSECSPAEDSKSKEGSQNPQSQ
Method in brief: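 ER-beta-UAS-bla HEK293T (GripTite) cells carrying a UAS-driven beta-lactamase reporter, in medium with 2% charcoal-stripped FBS, were exposed to compounds for 16 hr at 37C; LiveBLAzer B/G FRET substrate was then added and fluorescence read after 2 hours at room temperature.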

[2] = biological target: Estrogen receptor beta (Homo sapiens) (UniProt Q92731); experiment: qHTS assay to identify small molecule antagonists of the estrogen receptor beta (ER-beta) signaling pathway (AID 1259378; active = well fitted inhibition curve with a large enough effect in the signal ratio in the repeat runs, not every such curve was filed as active; the % refers to the signal ratio)
Method in brief: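 Antagonist mode: compounds added to beta-lactamase reporter HEK293T ER-beta-UAS cells stimulated with E2 (1nM final), 16 hr at 37C. LiveBLAzer B/G FRET substrate, 2 hours room temperature, fluorescence read-out.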

[3] = qHTS assay to identify small molecule agonists of the androgen receptor (AR) signaling pathway in the presence of an antagonist - cell viability counter screen (AID 1259379); note: series mostly up to about 92 µM; nearly all actives have a fitted effect of over 25% in size
Method in brief: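 MDA-kb2 human breast carcinoma cells (stable MMTV-luciferase, AR/GR responsive) were seeded 3,000 cells/well, pre-incubated 5 hr at 37C without CO2, then given 3.0uM nilutamide and compounds at 15 concentrations for 16 hr. Viability was read by CellTiter-Fluor fluorescence.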

[4] = qHTS assay to identify small molecule agonists of the estrogen receptor beta (ER-beta) signaling pathway - cell viability counter screen (AID 1259380); note: nearly all actives have a fitted effect of over 30% in size; note: potency is the fitted concentration of half-maximal effect
Method in brief: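 ER-beta-UAS-bla HEK293T cells in medium with 2% charcoal-stripped FBS were preincubated 6 hr at 37C, dosed with compound in DMSO for 16 hr, then after the bla read, CellTiter-Glo was added for 30 min at room temperature; luminescence recorded.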

[5] = qHTS assay to identify small molecule agonists or antagonists of the thyroid stimulating hormone receptor (TSHR) signaling pathway - wild type cell line counter screen (AID 1259384; calls by dose curve)
Method in brief: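 Counter screen in untransfected Hek293: compounds (15-point titration, triplicate) plus phosphodiesterase inhibitor Ro20-1724 added after 18 h plating; 30 min RT. Intracellular cAMP via competitive d2/cryptate immunoassay, 1 h incubation.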

[6] = biological target: Thyrotropin receptor (Homo sapiens) (UniProt P16473); experiment: qHTS assay to identify small molecule antagonists of the thyroid stimulating hormone receptor (TSHR) signaling pathway (AID 1259385; calls by dose curve; note: nearly all actives have a fitted effect of over 20% in size; note: potency is the fitted concentration of half-maximal effect)
Sequence of Thyrotropin receptor (Homo sapiens) (P16473 whole entry, looked up): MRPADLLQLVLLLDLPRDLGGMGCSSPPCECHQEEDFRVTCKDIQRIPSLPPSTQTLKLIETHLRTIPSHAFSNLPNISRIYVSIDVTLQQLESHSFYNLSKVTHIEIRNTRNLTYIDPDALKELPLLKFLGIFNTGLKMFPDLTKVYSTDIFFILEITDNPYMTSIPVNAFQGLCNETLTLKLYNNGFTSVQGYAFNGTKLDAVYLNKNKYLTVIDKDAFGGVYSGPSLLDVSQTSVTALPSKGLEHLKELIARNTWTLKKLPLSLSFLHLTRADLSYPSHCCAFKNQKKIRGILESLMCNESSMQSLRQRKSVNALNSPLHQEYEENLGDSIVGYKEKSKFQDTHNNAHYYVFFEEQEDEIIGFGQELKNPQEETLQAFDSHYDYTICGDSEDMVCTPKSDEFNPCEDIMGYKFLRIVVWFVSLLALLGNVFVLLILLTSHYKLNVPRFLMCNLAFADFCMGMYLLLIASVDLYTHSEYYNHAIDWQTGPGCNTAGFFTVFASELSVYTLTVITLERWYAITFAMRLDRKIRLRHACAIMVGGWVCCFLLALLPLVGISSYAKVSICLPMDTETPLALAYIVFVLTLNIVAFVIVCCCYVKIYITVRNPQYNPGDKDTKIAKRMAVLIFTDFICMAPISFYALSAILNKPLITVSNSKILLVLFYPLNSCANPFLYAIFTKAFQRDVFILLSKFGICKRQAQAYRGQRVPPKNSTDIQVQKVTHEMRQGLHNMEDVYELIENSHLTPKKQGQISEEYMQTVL
Method in brief: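 Antagonist mode: compound-treated TSHR-expressing HEK293 cells were stimulated with 1.5 ng/mL TSH (final) in presence of Ro20-1724 for 30 min at RT. HTRF cAMP detection after 1 h; each compound tested at 15 concentrations, triplicate.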

[7] = biological target: Estrogen receptor (Homo sapiens) (UniProt P03372); experiment: qHTS assay to identify small molecule agonists of the estrogen receptor alpha (ER-alpha) signaling pathway in the presence of an antagonist (AID 1259383; calls by dose curve; note: top concentration of the series differs between compounds; nearly all actives have a fitted effect of over 15% in size)
Sequence of Estrogen receptor (Homo sapiens) (P03372 whole entry, looked up): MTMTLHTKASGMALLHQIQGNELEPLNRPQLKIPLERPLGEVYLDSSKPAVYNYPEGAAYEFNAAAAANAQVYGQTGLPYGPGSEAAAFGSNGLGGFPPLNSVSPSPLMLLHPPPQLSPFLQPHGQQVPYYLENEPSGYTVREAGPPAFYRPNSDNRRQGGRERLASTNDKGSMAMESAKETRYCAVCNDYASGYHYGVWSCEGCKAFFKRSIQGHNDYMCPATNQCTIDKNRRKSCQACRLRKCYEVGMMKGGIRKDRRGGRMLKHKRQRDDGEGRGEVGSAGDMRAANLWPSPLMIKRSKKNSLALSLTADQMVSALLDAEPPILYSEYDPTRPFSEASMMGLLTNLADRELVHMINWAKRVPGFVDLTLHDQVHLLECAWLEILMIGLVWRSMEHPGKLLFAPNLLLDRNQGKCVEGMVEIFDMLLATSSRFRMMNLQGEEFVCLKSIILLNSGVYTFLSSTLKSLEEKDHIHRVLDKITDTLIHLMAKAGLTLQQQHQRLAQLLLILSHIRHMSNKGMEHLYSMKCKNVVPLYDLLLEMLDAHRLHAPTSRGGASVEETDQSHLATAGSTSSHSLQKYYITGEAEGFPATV
Method in brief: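 VM7Luc4E2 cells (endogenous full-length ER-alpha, 4×ERE-luciferase) were precultured 5 days in phenol red-free medium with 10% charcoal-stripped FBS, given 10.0nM ICI-182,780 (final), then treated with compounds at 15 concentrations for 22hr at 37C; luminescence read with ONE-Glo.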

[8] = qHTS assay to identify small molecule antagonists of the estrogen receptor beta (ER-beta) signaling pathway - cell viability counter screen (AID 1259382); note: series mostly up to about 92 µM; nearly all actives have a fitted effect of over 55% in size
Method in brief: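 ER-beta-UAS-bla HEK293T cells (2,000/well, 2% charcoal-stripped FBS) were pre-incubated 6 hr at 37C, then given compound plus 1nM final 17-beta-estradiol for 16 hr. Viability was read in the same wells by CellTiter-Glo luminescence after 30 min at room temperature.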

[9] = biological target: Androgen receptor (Homo sapiens) (UniProt P10275); experiment: qHTS assay to identify small molecule agonists of the androgen receptor (AR) signaling pathway in the presence of an antagonist (AID 1259381; calls by dose curve; note: nearly all actives have a fitted effect of over 15% in size)
Sequence of Androgen receptor (Homo sapiens) (P10275 whole entry, looked up): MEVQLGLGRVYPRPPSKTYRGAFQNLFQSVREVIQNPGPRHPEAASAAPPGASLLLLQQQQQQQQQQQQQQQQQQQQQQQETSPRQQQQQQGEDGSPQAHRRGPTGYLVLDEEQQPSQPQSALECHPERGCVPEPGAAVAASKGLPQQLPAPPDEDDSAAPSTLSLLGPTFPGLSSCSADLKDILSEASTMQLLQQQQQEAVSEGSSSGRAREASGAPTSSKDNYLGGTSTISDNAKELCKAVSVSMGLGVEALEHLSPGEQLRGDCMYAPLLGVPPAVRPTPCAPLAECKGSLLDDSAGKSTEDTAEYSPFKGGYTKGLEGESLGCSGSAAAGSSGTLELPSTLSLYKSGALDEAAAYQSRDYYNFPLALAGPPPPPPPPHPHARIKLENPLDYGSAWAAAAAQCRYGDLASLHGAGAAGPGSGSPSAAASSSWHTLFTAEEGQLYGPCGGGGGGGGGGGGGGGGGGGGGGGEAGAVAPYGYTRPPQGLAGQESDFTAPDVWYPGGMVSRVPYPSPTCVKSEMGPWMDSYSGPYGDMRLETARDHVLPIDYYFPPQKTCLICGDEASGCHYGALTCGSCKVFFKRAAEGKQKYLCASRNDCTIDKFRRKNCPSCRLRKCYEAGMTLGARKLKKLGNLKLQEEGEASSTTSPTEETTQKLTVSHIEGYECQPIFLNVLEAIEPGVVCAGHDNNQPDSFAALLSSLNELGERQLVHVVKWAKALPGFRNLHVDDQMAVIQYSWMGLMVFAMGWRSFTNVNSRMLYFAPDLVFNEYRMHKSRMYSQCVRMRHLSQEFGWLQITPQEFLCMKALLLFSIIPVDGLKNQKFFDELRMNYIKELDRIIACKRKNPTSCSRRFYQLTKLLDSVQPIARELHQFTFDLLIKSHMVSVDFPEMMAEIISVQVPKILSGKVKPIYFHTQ
Method in brief: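 MDA-kb2 human breast carcinoma cells carrying an MMTV-luciferase reporter (AR- and GR-responsive) were treated with compounds at 15 concentrations plus 3.0uM final nilutamide for 16hr at 37C without CO2; luminescence was read after ONE-Glo addition.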

[10] = qHTS assay to identify small molecule antagonists of the sonic hedgehog signaling (Shh) pathway (AID 1259369; calls by dose curve; note: nearly all actives have a fitted effect of over 45% in size)
Method in brief: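 NIH/3T3-derived 3T3Gli1-Luc cells with stably integrated Gli1-Luc reporter were preincubated 4hr at 37 C, then given compounds in DMSO plus Shh conditioned medium and incubated 24hr. Firefly luciferase luminescence read after 30min reagent at room temperature.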
% is set by controls: 0 for no effect and ±100 for the full control effect.

CN(C)CCOc1ccccc1Cc1ccccc1
inactive: outcome [1] | Potency [2] | Potency [3] | outcome [5]
active: Potency [4] 26.6 µM | Potency [6] 29.8 µM

FC(F)(F)C(F)(F)C(F)(F)C(F)(F)C(F)(F)C(F)(F)C(F)(F)C(F)(F)Br
inactive: outcome [1] | Potency [2] | Potency [3] | Potency [4] | Potency [7] | outcome [5]

CC(CNC1CCCCC1)OC(=O)c1ccccc1 (stereo not drawn)
inactive: outcome [1] | Potency [2] | Potency [3] | Potency [4] | outcome [8] | Potency [7] | outcome [5] | Potency [6]

O=C1CCCCCCCCCCC(=O)OCCO1
inactive: outcome [1] | Potency [2] | Potency [3] | outcome [8] | Potency [7] | outcome [5] | Potency [6]

CC1(C)S[C@@H]2[C@H](NC(=O)C(C(=O)O)c3ccccc3)C(=O)N2[C@H]1C(=O)O (stereo partly drawn)
inactive: outcome [1] | Potency [2] | Potency [3] | outcome [8]

OCCN(CCO)CCN(CCO)CCO
inactive: outcome [1] | Potency [2] | Potency [3] | Potency [4] | Potency [9] | outcome [8] | Potency [7] | outcome [5] | Potency [6]

NC(Cc1ccc(F)cc1)C(=O)O (stereo not drawn)
inactive: activation [1] -1.32% [at 8.39 µM] | activity, negative = inhibition [2] 7.98% [at 8.39 µM] | activity change, negative = cytotoxicity [3] -0.068% [at 8.39 µM] | activity change, negative = cytotoxicity [4] 1.35% [at 8.39 µM] | cAMP activity change [5] -1.15% [at 8.39 µM]

CC1=NN(c2cc(Cl)c(S(=O)(=O)O)cc2Cl)C(=O)C1N=Nc1ccc(S(=O)(=O)O)cc1 (stereo not drawn)
inactive: Potency [10] | outcome [8] | outcome [5] | Potency [6]

CCCCc1ccc2nc(NC(=O)OC)[nH]c2c1
inactive: outcome [1] | Potency [2] | Potency [4] | Potency [9] | outcome [8] | Potency [7]

CC1(O)CSC(C)(O)CS1 (stereo not drawn)
inactive: outcome [1] | Potency [2] | Potency [3] | Potency [4] | Potency [9] | outcome [8] | Potency [7]

FC(F)(F)C(Cl)(Cl)Cl
inactive: outcome [1] | Potency [2] | Potency [3] | Potency [4] | outcome [8] | Potency [7] | outcome [5]

O=C1CCC(C2CCCCC2)CC1
inactive: outcome [1] | Potency [2] | Potency [3] | Potency [4] | outcome [8] | outcome [5] | Potency [6]

O=S(=O)(O)C(F)(F)F
inactive: outcome [1] | Potency [2] | Potency [3] | Potency [4] | outcome [8] | Potency [7] | outcome [5]

NNS(=O)(=O)c1ccc(Oc2ccc(S(=O)(=O)NN)cc2)cc1
inactive: outcome [1] | Potency [2] | Potency [3] | outcome [8] | Potency [7] | outcome [5] | Potency [6]

CC(C)CCCCCCc1ccc(OCCOCCO)cc1
inactive: outcome [1] | Potency [2] | Potency [3] | Potency [4] | Potency [9] | outcome [8] | Potency [7] | outcome [5] | Potency [6]

Cn1cnc2c(F)c(Nc3ccc(Br)cc3Cl)c(C(=O)NOCCO)cc21
inactive: outcome [1] | Potency [2] | Potency [3] | Potency [4] | Potency [9] | outcome [8]

Cc1ccc(C=O)s1
inactive: outcome [1] | Potency [2] | Potency [3] | Potency [4] | outcome [8]

c1ccc(CN(CC2=NCCN2)c2ccccc2)cc1
inactive: outcome [1] | Potency [2] | Potency [3] | outcome [8] | Potency [7] | outcome [5]

Cc1cc(NS(=O)(=O)c2ccc(N)cc2)nc(C)n1
inactive: outcome [1] | Potency [2] | Potency [3] | Potency [4] | outcome [8] | Potency [7] | outcome [5]

CCOC(=O)NCCC[Si](OCC)(OCC)OCC
inactive: outcome [1] | Potency [2] | Potency [3] | Potency [4] | outcome [8] | Potency [7] | outcome [5] | Potency [6]

CCOc1ccccc1N
inactive: Potency [10] | Potency [7] | outcome [5] | Potency [6]

CC(C)c1ccccc1
inactive: outcome [1] | Potency [2] | Potency [3] | Potency [4] | Potency [9] | Potency [7] | outcome [5] | Potency [6]

CCCCCCCCCC/C=C/C#N
inactive: outcome [1] | Potency [2] | Potency [3] | Potency [4] | outcome [8] | Potency [7] | outcome [5] | Potency [6]

C=CC(C)(O)CC/C=C(\C)CCC=C(C)C (stereo not drawn)
inactive: outcome [1] | Potency [2] | Potency [3] | Potency [4] | outcome [8]

CC(C)=CCC[C@](C)(O)[C@@H]1CC=C(C)CC1
inactive: outcome [1] | Potency [2] | Potency [3] | Potency [4] | outcome [8] | outcome [5] | Potency [6]

CC(=O)Oc1cc(C(C)C)c(OCCN(C)C)cc1C
inactive: outcome [1] | Potency [2] | Potency [3] | outcome [8] | outcome [5]

C=O
inactive: outcome [1] | Potency [2] | Potency [3] | Potency [4] | outcome [8] | outcome [5] | Potency [6]

COC(=O)c1ccc(OC)cc1
inactive: outcome [1] | Potency [2] | Potency [3] | Potency [4] | outcome [8] | outcome [5] | Potency [6]

CO[C@@]1(NC(=O)CSCC#N)C(=O)N2C(C(=O)O)=C(CSc3nnnn3C)CS[C@@H]21
inactive: outcome [1] | Potency [2] | Potency [3] | Potency [4] | outcome [8] | Potency [7]
